From PubChem BioAssay
KDM5B inh – KDM5B demethylase inhibition | actives 2.6% (n = 220,000) | Q9UGL1 | AID 1347165 | KDM5B demethylase, FDH-coupled NADH fluorescence (FDH is formaldehyde dehydrogenase) | Potency, µM (series often up to 57.7 µM), actives largely listed as inhibitors; active = well fitted inhibition curve with a large enough effect; also: 0% is about no effect; nearly all actives have a fitted effect of over 70% in size
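qHTS format, multiple compound concentrations. Buffer 50 mM HEPES pH 7.5/0.01% Tween-20; 200 nM KDM5BΔAP final; 10 min compound preincubation; substrate-mix levels 12.5 µM peptide, 25 µM α-KG, 0.25 mM NAD⁺; 30 min RT; ΔRFU.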
Starred values were filed as active, the others as inactive; i = inactive. This excerpt belongs to a sample that is enriched for hits. Potency is read from the fitted curve at half-maximal effect.

SMILES | KDM5B inh
CC1CCc2c(sc(NC(=O)c3ccc(Cl)cc3Cl)c2C#N)C1 (stereo not given) | i
CCC(C(=O)N1CCC(n2cc(-c3nc(C(C)C)no3)nn2)C1)c1ccccc1 (stereo not given) | i
CC(=O)Nc1cccc(-c2ncc3c(n2)OCCN(CC2CC2)C3=O)c1 | 31.6µM*
Cc1oc2cc(OCC(=O)c3ccccc3)ccc2c(=O)c1-c1ccccc1 | i
Cc1ccc(-c2cc(C(=O)NCCc3ccccc3)c3c(-c4ccc(C)cc4)[nH]nc3n2)cc1 | i
O=C(O)c1ccc(CN[C@@H]2CO[C@H](CNC(=O)c3ccccc3)[C@H]2O)cc1 | i
Cc1ccc(CSCC(=O)N2CCN(c3cc(Cl)ccc3C)CC2)cc1 | i
Cc1ccc(-c2ccc(=O)n(CC(=O)Nc3cccc(C#N)c3)n2)cc1 | i
O=C1NCCN2CC3(CCN(C(=O)CC4CCCC4)CC3)CC12 (stereo not given) | i
O=C(CCC1CCCN(S(=O)(=O)c2ccccc2)C1)NCC1CC1 (stereo not given) | 20µM*
COC(=O)c1nc2n(n1)C(c1cc(OC)ccc1OC)C(C(=O)Nc1ccc(C)cc1C)=C(C)N2 (stereo not given) | i
Cc1ccc(-c2ccc(C=C(C#N)C#N)o2)cc1C(=O)O | i
CCCCCC/C(CCCCCCC/C(CCCCCC)=N/NC(N)=O)=N/NC(N)=O | i
COCCNC(=O)C1COC2(CCN(C(=O)c3ccccc3F)CC2)N1C(=O)c1cccc(F)c1 (stereo not given) | i
COc1nccnc1NC1CCN(C(=O)c2ccc3nc[nH]c3c2)CC1 | 28.2µM*
O=C(Cn1ncc2c3ccccc3n(Cc3ccc(Cl)cc3)c2c1=O)NCc1cccs1 | i
Cc1ccc(NC(=O)N2CCC(CCNC(=O)CC3CCCC3)CC2)cc1 | i
Cc1cnc(-c2ccccc2)n1CCNC(=O)c1cccnc1 | i
O=C(c1ccccc1)N1CCc2nc(C3CC3)nc(-c3ccc(Cl)cc3)c2CC1 | i
COc1coc(C(=O)N2CCOCC2CC(=O)NC2CCCC2)cc1=O (stereo not given) | i
NC(=O)c1cc[nH]c1C1CCCN(C(=O)CCCc2nc3ccccc3s2)C1 (stereo not given) | i
Cc1cc(C)n(CCC(=O)N2c3ccccc3CC2c2noc(C3CCOCC3)n2)n1 (stereo not given) | i
CCCc1nnc(C[C@@H]2C[C@@H](C(C)C)[C@H](CNc3cccnc3)C=C2C)o1 | 10µM*
O=C(c1cccnc1N1CC2CC(C1)[C@H]1CCCC(=O)N1C2)N1CCN(c2ccc(Cl)cc2)CC1 (stereo not given in full) | i
O=C(NC1CCCCC1)N1CCC(N2CC(OCC3CC3)C23CCOCC3)CC1 (stereo not given) | i
SMILES | KDM5B inh
COc1ccc(-c2nc3sc(CCNC(=O)C(=O)Nc4cc(F)ccc4F)c(C)n3n2)cc1 | i
CCOc1ccc(-c2nnc(SCC(=O)c3ccccc3)n2-c2ccccc2)cc1 | i
O=C(Nc1ccc(F)cc1F)c1cc(-c2ccc[nH]2)n[nH]1 | i
O=C(Nc1cc(F)c(F)c(F)c1)N1CCC(OC2CCN(Cc3ccccc3)CC2)CC1 | i
CC(=O)c1ccc(OCC(=O)c2c(C)[nH]c3ccccc23)cc1 | i
CCOC(=O)CCNC(=O)N1CCCN(S(C)(=O)=O)C(c2ccccc2)CC(=O)NCC1 (stereo not given) | i
COc1cccc(-c2nc(-c3nnn4c3COC(c3ccc(Cl)cc3)C4)no2)c1OC (stereo not given) | 25.1µM*
Cc1oc2c(c1C(=O)N1CCCC1)CN(Cc1ccc(F)cc1)CC2 | i
O=C(Cc1cccc(F)c1)N1CCC[C@H]1c1nc(-c2ccccc2Cl)no1 | i
Cc1cc(C(=O)CSc2nc3ccccc3o2)c(C)n1CC(F)(F)F | i
COc1ccc(C(=O)NC2CCN(c3cc(-c4ccc(Cl)cc4)[nH]n3)CC2)c(C)c1 | i
CN1[C@@H](CCC(=O)N2CCN(c3ccccc3)CC2)CNC(=O)[C@@H]2[C@H]1CCN2Cc1csnn1 | i
CN(C)CCNC(=O)c1cc(-c2ccccc2F)cc2c1OCCN2Cc1cccnc1 | 35.5µM*
CCCCc1ccc(NC(=O)Cn2c(=O)c3c(ncn3CCOC)n(Cc3ccccc3)c2=O)cc1 | i
CCn1c2c(c(=O)n1-c1ccccc1)CCN(C(=O)c1ccc(Cl)cc1)C2 | i
COCC(C)NC(=O)c1csc2nc(-c3cccc(C(F)(F)F)c3)cn12 (stereo not given) | i
COc1ccccc1CCC(=O)N1CCC(Oc2ncccc2C(=O)N(C)C)C1 (stereo not given) | i
CN(C)C(=O)C1CCc2nnc(CNC(=O)Nc3cccnc3)n21 (stereo not given) | i
COc1ccccc1NC(=O)Cn1ccn2nc3c(c2c1=O)CCCCC3 | i
CN(C)C[C@@H]1CN(c2ccncn2)C[C@H]1NC(=O)c1ccc(Cl)cc1 | i
CN(C)C[C@@H]1CN(Cc2ccccn2)C[C@H]1NS(=O)(=O)c1cccc(C#N)c1 | i
CCOc1nccn2c(-c3ccc(CNC(=O)c4ccnn4C)cc3)cnc12 | 39.8µM*
COc1ccc(C(=O)NCCn2ccn3nc(-c4ccc(C)c(C)c4)cc3c2=O)cc1 | 17.8µM*
COc1cc2c(cc1OC)C(c1ccc(Cl)cc1)=NCC2 | i
COc1cc2c(cc1OC)C(C[C@H]1CN(S(=O)(=O)c3cccc(C#N)c3)CC[C@H]1CC(=O)O)=NCC2 | i
SMILES | KDM5B inh
C#CCOc1ccc2ccccc2c1/C=C(\C#N)c1ccc(F)cc1 | i
COc1ccc(S(=O)(=O)N2CCC(Oc3cccc(C(F)(F)F)c3)CC2)cc1OC | i
N#Cc1ccccc1N1CCN(C(=O)CCc2nc3ccccc3[nH]2)CC1=O | i
COc1ccc(C(=O)N[C@H]2C[C@H]3C(=O)NC[C@@H](CCC(=O)N4CCN(C)CC4)N3C2)cc1 | i
Cc1cc(=O)[nH]c(NCCNc2nccc(-c3cccnc3)n2)n1 | 31.6µM*
Cc1nc(N2CCN(Cc3csc(C)n3)CC2)c2sccc2n1 | i
CCCn1cc2c3c(cccc31)CN(C(=O)COc1ccccc1)CC2 | 31.6µM*
CC(=O)Nc1cccc(NC(=O)Cn2nc3c(cc2=O)CCCCC3)c1 | i
Cc1cccc2c(C(=O)O)cc(-c3cccnc3)nc12 | i
O=C(CCn1nc(-c2ccccc2)c2ccccc2c1=O)NC1CCCCC1 | i
Cn1c(=O)c2[nH]c(N3CCN(c4ccccc4)CC3)nc2n(C)c1=O | i
CS(=O)(=O)N1CCC(C(=O)Nc2ccc(Oc3ccccc3)cc2)CC1 | i
N#Cc1ccc(CN2CCC3(CC2)COc2ccccc2NC3=O)cc1 | i
O=C(O)c1ccc(F)cc1Br | i
O=C(Cc1cccs1)Nc1ccc2c(N3CCCCC3)ncnc2c1 | i
CC(=O)N1CCc2[nH]cnc2C12CCN(C(=O)Cn1nccc1C)CC2 | i
Cc1ccc(F)cc1-c1cn(C)c(=O)n2cc(COc3ccccc3)nc12 | i
CCn1ncc(NC(=O)Cn2ncc3cc(-c4cc(F)ccc4F)ccc32)n1 | 20µM*
Cc1cc(N2CCN(C(=O)c3ccco3)CC2)c2ccccc2n1 | i
CN1C[C@@H](NC(=O)c2ccc(F)cc2)C[C@H]1c1nc(-c2ccc3c(c2)OCO3)no1 | i
COc1ccc(NC(=O)CC2CCOCC2)c(C)c1 | i
O=C(NC1CCc2nn(CC3CC3)c(=O)n2CC1)c1n[nH]c2ccccc12 (stereo not given) | 28.2µM*
CC/C=C(/C)C(=O)Nc1cccc(SC)c1 | i
N#C/C(=C/c1ccc(OCc2ccc(Cl)cc2)cc1)c1nc2ccccc2s1 | i
